Data published in PubChem BioAssay.
Activity calls are given as the source filed them. Unless noted, the rule behind the calls is not given here.

What was measured:
[1] = A549 cell viability effects, profiling panel, calcein-AM fluorescence, 48 h, basal (AID 1162); details: higher = more signal; note: test concentration not given here
[2] = adipocyte viability effects, profiling panel, cell-based, 3T3-L1 adipocytes, calcein-AM fluorescence, 48 h, basal (AID 1163); details: 3T3-L1 adipocytes viability, higher = more signal; note: test concentration not given here
[3] = HepG2 cell viability effects, profiling panel, calcein-AM fluorescence, 48 h, basal (AID 1164); details: higher = more signal; note: test concentration not given here
[4] = MM1S cell viability effects, profiling panel, calcein-AM fluorescence, 48 h, basal (AID 1165); details: higher = more signal;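 note: viability of MM1S multiple myeloma cells under basal unstimulated conditions; test concentration not given here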
[5] = basal RPMI8226 viability, no added stimulus, profiling panel, cell-based, calcein-AM fluorescence, 48 h, PK04 Diversity Set (AID 1166); details: RPMI8226 myeloma viability, higher = more signal;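 note: cells grown under basal conditions without added stimulus; test concentration not given here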
[6] = basal HepG2 mitochondrial membrane potential changes, profiling panel, cell-based, JC-1 fluorescence, 24 h, 100 nL compound (AID 1167); details: higher = more signal; note: test concentration not given here
[7] = basal 3T3-L1 adipocyte mitochondrial potential changes, profiling panel, cell-based, JC-1 fluorescence, 3T3-L1 adipocytes, 24 h, 100 nL compound (AID 1168); details: JC-1 mitochondrial fluorescence, higher = more signal, called active from +8 up or from −8 down; note: test concentration not given here
[8] = basal RPMI8226 mitochondrial membrane potential changes, profiling panel, cell-based, JC-1 fluorescence, 24 h, 100 nL compound (AID 1169); details: RPMI8226 myeloma, JC-1 mitochondrial potential fluorescence, higher = more signal; note: test concentration not given here
[9] = basal MM1S mitochondrial membrane potential changes, profiling panel, cell-based, JC-1 fluorescence, 24 h, 100 nL compound (AID 1170); details: higher = more signal; note: test concentration not given here
[10] = A549 lung cancer cell viability effects, profiling panel, resazurin fluorescence, 24 h, PK04 Diversity Set (AID 1171); details: higher = more signal, called active from +8 up or from −8 down; note: test concentration not given here
[11] = HepG2 liver cancer cell viability effects, profiling panel, resazurin fluorescence, 24 h, PK04 Diversity Set (AID 1172); details: higher = more signal; note: test concentration not given here
[12] = basal S. cerevisiae growth modulation, no modifier, primary screen, OD600, strain BY4716, 24 h, basal condition (AID 1173); details: OD600, 24 h, higher = more signal, called active from +8 up or from −8 down
[13] = MM1S myeloma cell viability, profiling panel, resazurin fluorescence, basal, 24 h, PK04 Diversity Set (AID 1174); details: higher = more signal, called active from +8 up or from −8 down;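 note: MM1S multiple myeloma cell line; test concentration not given here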
[14] = target: Dihydroorotate dehydrogenase (quinone), mitochondrial (Plasmodium falciparum (isolate 3D7)) (UniProt Q08210); experiment: PfDHODH enzyme inhibitors, primary screen, biochemical, C-terminal His tag, absorbance 600 nm (AID 1175); details: DCIP absorbance 600 nm, higher = more signal, called active from +8 up or from −8 down;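 note: recombinant parasite enzyme with a five histidine tag at its C terminus; test concentration not given here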
[15] = P. aeruginosa biofilm formation inhibitors, primary screen, strain PAO1, LB-PBS medium, absorbance 600 nm (AID 1176); note: test concentration not given here; details: P. aeruginosa PAO1 growth/biofilm, A600, 12 h; higher = more signal
[16] = S. cerevisiae RM11-1a growth modifiers, primary screen, strain RM11-1a, OD600, basal, 24 h (AID 1177); details: OD600, 24 h, higher = more signal, called active from +8 up or from −8 down;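 note: cultures grown under basal conditions with no added stressor; test concentration not given here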
[17] = E. coli acrAB mutant growth effects, primary screen, E. coli filamentation inducers, strain DRC39, OD650, 24 h (AID 1178); details: higher = more signal, called active from +8 up or from −8 down;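 note: growth measured as culture turbidity by optical density at 650 nm; test concentration not given here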
[18] = E. coli acrAB mutant growth effects, primary screen, E. coli filamentation inducers, strain DRC39, OD650, 48 h (AID 1179);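 note: screen aims at cell division blockers that make cells filament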; details: E. coli DRC39 delta-acrAB growth, higher = more signal, called active from +8 up or from −8 down
[19] = RPMI8226 myeloma cell viability, profiling panel, resazurin fluorescence, basal, 24 h, PK04 Diversity Set (AID 1180); details: higher = more signal;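 note: RPMI8826 multiple myeloma cell line at 5000 cells per well; test concentration not given here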
[20] = target: E3 ubiquitin-protein ligase XIAP (Homo sapiens) (UniProt P98170); experiment: XIAP binders, primary screen, biophysical, small-molecule microarray, fluorescence 635 nm (AID 1181); details: small-molecule microarray binding, higher = more signal;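 note: score merges 667 nm emission and signal to noise over triplicate slides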
Sequence of E3 ubiquitin-protein ligase XIAP (Homo sapiens) (P98170 whole entry, looked up): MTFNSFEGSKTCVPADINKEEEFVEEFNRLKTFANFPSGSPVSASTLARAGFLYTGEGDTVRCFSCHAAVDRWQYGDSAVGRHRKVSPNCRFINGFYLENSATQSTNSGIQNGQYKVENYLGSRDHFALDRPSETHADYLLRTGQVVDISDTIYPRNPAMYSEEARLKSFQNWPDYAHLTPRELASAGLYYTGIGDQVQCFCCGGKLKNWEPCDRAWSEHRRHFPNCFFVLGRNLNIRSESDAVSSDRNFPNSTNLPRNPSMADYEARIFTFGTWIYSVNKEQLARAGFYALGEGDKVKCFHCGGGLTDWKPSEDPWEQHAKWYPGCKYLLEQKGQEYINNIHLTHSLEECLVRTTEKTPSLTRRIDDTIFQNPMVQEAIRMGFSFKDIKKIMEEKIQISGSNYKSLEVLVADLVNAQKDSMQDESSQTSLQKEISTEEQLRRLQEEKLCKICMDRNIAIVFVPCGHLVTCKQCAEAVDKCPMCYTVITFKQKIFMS

Sequence of Dihydroorotate dehydrogenase (quinone), mitochondrial (Plasmodium falciparum (isolate 3D7)) (Q08210 whole entry, looked up): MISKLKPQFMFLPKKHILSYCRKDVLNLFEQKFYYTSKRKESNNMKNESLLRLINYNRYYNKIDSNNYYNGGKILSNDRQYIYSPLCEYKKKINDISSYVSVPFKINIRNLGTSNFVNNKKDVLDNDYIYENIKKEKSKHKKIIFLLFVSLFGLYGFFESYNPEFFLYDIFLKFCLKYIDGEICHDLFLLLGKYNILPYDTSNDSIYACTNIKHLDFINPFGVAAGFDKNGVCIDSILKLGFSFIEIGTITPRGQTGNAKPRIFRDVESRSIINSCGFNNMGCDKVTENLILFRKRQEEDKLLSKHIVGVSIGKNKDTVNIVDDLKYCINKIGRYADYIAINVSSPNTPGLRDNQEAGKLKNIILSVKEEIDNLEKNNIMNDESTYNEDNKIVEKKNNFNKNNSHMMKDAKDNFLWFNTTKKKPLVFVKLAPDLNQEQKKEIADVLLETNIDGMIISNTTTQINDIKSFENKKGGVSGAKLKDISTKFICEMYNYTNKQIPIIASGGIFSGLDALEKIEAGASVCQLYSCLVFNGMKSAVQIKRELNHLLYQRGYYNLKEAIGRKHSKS

Row | Structure (SMILES) | z-score [1] | z-score [2] | z-score [3] | z-score [4] | z-score [5] | z-score [6] | z-score [7] | z-score [8] | z-score [9] | z-score [10] | z-score [11] | z-score [12] | z-score [13] | composite z-score [14] | z-score [15] | z-score [16] | z-score [17] | z-score [18] | z-score [19] | composite z-score [20]
1 | CCOC(=O)C[C@H]1[C@H](OC(=O)c2ccc(-c3ccccc3)cc2)[C@@H](NC(=O)c2ccccc2)c2cc(OCCCO)ccc2N1C(=O)c1ccc2ccccc2n1 | -0.208 | -0.0559 | 0.261 | -0.936 | -0.617 | 0.0102 | -0.811 (inactive) | 0.939 | -0.386 | -0.264 (inactive) | -0.471 | 0.171 (inactive) | -0.397 (inactive) | -0.12 (inactive) | -0.17 (inactive) | -0.888 (inactive) | 0.27 (inactive) | 0.256 (inactive) | -0.258 | 0.132
2 | COCCCNC(=O)[C@@H]1c2ccccc2C(=O)N(Cc2ccccc2OC)[C@H]1c1ccc(CO)cc1 | -0.0798 | 1.02 | -0.429 | 0.528 | -0.447 | 1.59 | -0.588 (inactive) | -0.171 | -0.391 | 1.71 (inactive) | 1.13 | -0.993 (inactive) | 1.71 (inactive) | 0.253 (inactive) | 1.23 (inactive) | -0.839 (inactive) | 0.342 (inactive) | 0.261 (inactive) | 1.14 | 0.0472
3 | O=C(NC1CC1)[C@@H]1c2ccccc2C(=O)N(C2Cc3ccccc3C2)[C@H]1c1ccc(CO)cc1 | 0.201 | 0.526 | 0.116 | 0.62 | -0.987 | 2.96 | 0.832 (inactive) | 0.0519 | 0.339 | 0.888 (inactive) | 0.21 | -0.009 (inactive) | 0.475 (inactive) | -0.0711 (inactive) | 0.196 (inactive) | 0.397 (inactive) | 0.223 (inactive) | 0.722 (inactive) | 0.543 | -0.0044
4 | O=C(O)[C@H](Cc1ccccc1)n1cc(-c2ccccc2)nn1 | -0.757 | -0.853 | -0.177 | 0.269 | -0.157 | -0.601 | -0.0821 (inactive) | 0.666 | 0.348 | -0.143 (inactive) | 0.562 | 0.0419 (inactive) | 0.0284 (inactive) | -0.0341 (inactive) | 0.738 (inactive) | -0.14 (inactive) | -0.0353 (inactive) | -0.202 (inactive) | -0.46 | 0.0812
5 | CC[C@@H]1C=C(C(=O)O)[C@H](c2ccc(C)cc2)N1S(=O)(=O)c1ccc(C)cc1 | -0.795 | -0.235 | -0.997 | 0.0477 | 0.365 | 0.0562 | 0.348 (inactive) | 0.637 | -0.643 | 0.357 (inactive) | 0.675 | 0.174 (inactive) | 0.0178 (inactive) | -1.85 (inactive) | -0.433 (inactive) | -0.66 (inactive) | -0.303 (inactive) | 0.637 (inactive) | -0.0794 | 0.0701
6 | COc1ccc(-c2cc3c(c(Cc4ccccc4)n2)[Si](C(C)C)(C(C)C)OC3)cn1 | -0.103 | -0.19 | 0.147 | -0.494 | -1.37 | -0.914 | -1.19 (inactive) | -0.346 | 0.488 | 2.17 (inactive) | 0.177 | -0.652 (inactive) | -0.141 (inactive) | 0.653 (inactive) | 0.0429 (inactive) | 2 (inactive) | 0.184 (inactive) | 0.0876 (inactive) | 0.626 | -0.0749
7 | O=C(CS)NCCCCCNC(=O)[C@H]1C[C@H]2C(=O)NCC(=O)N2[C@H]1c1cccc(OCCO)c1 | 0.54 | 0.0451 | -0.203 | 0.304 | 0.111 | -0.342 | -0.0834 (inactive) | 0.127 | 0.112 | 0.768 (inactive) | 0.942 | -0.191 (inactive) | 1.49 (inactive) | 0.258 (inactive) | -0.764 (inactive) | -0.39 (inactive) | 0.325 (inactive) | 0.261 (inactive) | 1.28 | 0.0174
